Source: PubChem BioAssay (Broad Institute)
MITF act = activators of MITF-driven TRPM1 promoter reporter, primary screen, cell-based, SK-MEL-5, luciferase, single point; activation, % at 12.5 µM; SK-MEL-5 TRPM1-promoter luciferase, 24 h; % of positive control, neutral wells = 0; AID 588334, 2011; 300,000 compounds, 0.75% hits;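 active means mean activation of at least 80% with every replicate also reaching 80%; inconclusive means mean reaches 80% but some replicate falls short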
Dyrk1A ADPGlo = rat Dyrk1A kinase inhibitors, primary screen, biochemical, single point, plate reader. Dual specificity tyrosine-phosphorylation-regulated kinase 1A (Rattus norvegicus), Q63470. 310,000 compounds, 0.43% hits. inhibition, % at 12.5 µM. ADP-Glo luminescence, NFATc1 peptide
miR122 inh = miR-122 Renilla sensor signal increase in Huh7, primary screen, miR-122 inhibitor project, cell-based, single point, plate reader. 340,000 compounds, 0.3% hits. activation (reporter increase), % at 12.5 µM. Huh7 miR-122 Renilla luciferase sensor, 48 h; neutral wells = 0, positive control = 100;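 active means mean replicate activation score at least 90 and every replicate individually at or above 90; inconclusive means only one of the two criteria met; inactive means neither criterion met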;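 further: higher luciferase means less miR-122 activity so hits act as miR-122 inhibitors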
Wnt act = Wnt/beta-catenin pathway activators, primary screen, cell-based, plate reader, single point; Wnt/beta-catenin reporter cell assay, activator; 300,000 compounds, 1.2% hits; activation, % at 9.35 µM; in the data active means activation above about 30%, passing the limit was not always enough; inconclusive means no clear call, values can overlap the other calls
INS-1E GSIS act = GLuc luminescence reporter in INS-1E cells, primary screen for activators of glucose-dependent secretion of insulin; INS-1E GLuc reporter insulin secretion, 2-3 h; activation, % at 16.6 µM; 370,000 compounds, 0.61% hits; AID 743287, 2014;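 active means lowest replicate activation of at least 40%, so every replicate reaches that level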
NSD2 inh = NSD2 histone methyltransferase inhibitors, primary screen, biochemical, AlphaScreen, single concentration, set 2 | inhibition, % at 12.5 µM | 310,000 compounds, 0.54% hits | NSD2 peptide methylation, 120 min | Histone-lysine N-methyltransferase NSD2 (Homo sapiens), O96028
Hits are given with their value; - = inactive; ? = inconclusive; . = not tested or not shown. Rows were chosen to be rich in hits. Some 2.4% of all compounds tested hit in one or more screens of this group. Unless noted, no stated cut-off is given here; in the data, active means inhibition above about 50%; inactive means the rest.

SMILES	MITF act	Dyrk1A ADPGlo	miR122 inh	Wnt act	INS-1E GSIS act	NSD2 inh
Cc1ccc(OCC(=O)Nc2sc3c(c2C#N)CCC3)cc1	111	-	-	-	-	-
CC(=O)Nc1ccc(N=C(C2=C(O)c3ccccc3C2=O)c2ccccc2)cc1	-	-	.	-	-	-
CCN=c1scc(-c2ccco2)n1/N=C/c1ccc(OC)c(O)c1	-	-	-	39.8	-	-
Cc1ccc(C2=N/C(=C/N3CCOCC3)C(=O)O2)cc1	91.9	-	-	.	.	-
Cc1ccc(NC(=O)[C@@H](Cc2ccccc2)NC(=O)[C@H]2O[C@@H](n3ccc(=O)[nH]c3=O)[C@H](O)[C@@H]2O)cc1C	.	.	.	-	51	-
O=c1oc2cc(O)ccc2s1	-	-	-	-	.	.
CC(/C=N/NC(=O)c1cccnc1)=C\c1ccccc1	-	-	-	34.5	-	-
Cc1ccc(OCC(=O)O/N=C(\N)c2ccncc2)c(C)c1	161.0	-	-	-	-	-
Cn1c(CCNC(=O)c2ccco2)nc2cc(NC(=O)c3ccccc3)ccc21	89	-	.	32	-	-
COc1ccc(C(=O)/C=C/Nc2ccc([N+](=O)[O-])cc2C)cc1OC	-	-	-	-	.	-
COc1ccc(NC(=O)c2cc(-c3ccc4c(c3)OCO4)on2)cc1OC	-	-	.	-	-	-
COc1ccc(C(=O)Nc2ccc(Cl)cc2C(=O)NCc2ccco2)cc1OC	-	-	-	-	-	-
CCOc1cc(/C=C2/NC(=S)NC2=O)ccc1OCc1ccc([N+](=O)[O-])cc1	-	-	-	.	58.4	-
COc1ccc(C#Cc2ccc([C@H]3[C@@H](CO)N4CCCCN(S(=O)(=O)c5cn(C)cn5)C[C@@H]34)cc2)cc1	.	.	-	.	-	.
Cc1ccc2nc(/C(C#N)=C/c3ccc(O)c(O)c3)[nH]c2c1	.	.	-	-	.	94
Oc1ccc(N=Cc2ccc(OCc3ccccc3)cc2)cc1	-	-	-	-	-	79
c1ccc2nc(-c3ccc(-n4ccnc4)cc3)ccc2c1	-	-	-	48.5	-	-
COc1cccc(-c2ccc([C@H]3[C@@H](CO)N(C(C)=O)C34CN(C(C)=O)C4)cc2)c1	.	.	.	.	-	.
O=C(N/N=C/c1ccc(OC(=O)c2ccccc2)cc1)c1cccc(O)c1	-	-	.	47	-	-
CCNc1cc2n(c(=O)n1)CCc1cc(OC)c(OC)cc1-2	-	-	-	-	-	.
COc1ccc(CN(C)C[C@@H]2OCCCC[C@H](C)Oc3ccc(NS(=O)(=O)c4c(C)noc4C)cc3C(=O)N([C@@H](C)CO)C[C@H]2C)cc1	.	.	.	.	-	.
Cc1nc2ccccn2c1C(=O)N/N=C/c1ccc2c(c1)OCO2	88	-	-	-	-	-
CCOc1cc(C(c2c(C)[nH][nH]c2=O)c2c(C)[nH][nH]c2=O)ccc1OCc1ccc([N+](=O)[O-])cc1	-	-	-	.	.	-
COc1ccc(N=Nc2ccc3ccccc3c2)c(O)c1	.	-	.	-	-	-
COc1n[nH]c(C(=O)Nc2nc3ccccc3s2)c1[N+](=O)[O-]	-	-	.	53.2	-	-
SMILES	MITF act	Dyrk1A ADPGlo	miR122 inh	Wnt act	INS-1E GSIS act	NSD2 inh
CCCC(=O)n1nc(-c2ccc(C)cc2)nc1NCc1ccco1	-	-	.	47	-	-
CCOC(=O)N1N=C(c2ccc(C)cc2)CC1(O)C(F)(F)F (centres undefined)	-	-	-	-	-	-
C[C@H]1CN([C@@H](C)CO)C(=O)c2cccc(NS(=O)(=O)c3ccc(Cl)cc3)c2O[C@H]1CN(C)C(=O)Nc1ccc(F)cc1	.	.	-	.	-	.
N#Cc1cc2c(nc1SCC1COc3ccccc3O1)CCC2 (centres undefined)	111	-	-	.	.	-
COc1cccc2sc3cc(C#Cc4ccccn4)ccc3c(=O)c12	101.0	-	-	-	-	.
Cc1ccc(-n2c(O)c(C=NCc3ccccn3)c3ccccc3c2=O)cc1	-	-	-	61	-	.
CSc1nc(Cl)cc(N2CCOCC2)n1	-	-	-	-	53.3	-
COc1cccc(CNS(=O)(=O)c2ccc3c(c2)CC(C)N3C(=O)C2CC2)c1 (centres undefined)	-	-	-	-	-	-
Cc1cccc(C(=O)Nc2sc3c(c2C#N)CCCCC3)c1	89	-	-	.	.	-
CN(C)C(=O)c1ccc(-c2ccccc2[C@H]2[C@H](C#N)N(C(=O)C3CCCC3)[C@H]2CO)cc1	.	.	.	.	-	.
COc1ccc(OC)c2c1C(=O)c1ccccc1C2=O	.	.	.	-	-	-
COc1ccc(-c2[nH]c3ccccc3c2SCCN)cc1	-	-	-	-	57	-
O=S(=O)(N[C@H]1CC[C@@H](CCn2cc(-c3ccccn3)nn2)O[C@H]1CO)c1cccc(Cl)c1	.	.	-	.	-	.
CC(=O)c1ccc(N=Nc2ccc(N)cc2)cc1	-	-	-	34	-	-
CO[C@@H]1CC[C@H]2CCOc3c(C#N)cccc3C(=O)N(C)C[C@@H](c3ccccc3)CC(=O)N(C)C[C@@H]1O2	.	.	.	.	-	.
O=C(CC(c1ccccc1O)N1CCCCC1)N1CCCCC1 (centres undefined)	.	-	.	38.5	.	-
CCOC(=O)CCNC(=O)N1CCCC(C(=O)c2cccc(OC(C)C)c2)C1 (centres undefined)	.	-	.	-	48	-
Cc1noc(C)c1NC(=O)Nc1ccc2c(c1)C(=O)N([C@H](C)CO)C[C@@H](C)[C@@H](CN(C)Cc1ccc(Cl)c(Cl)c1)O2	.	.	-	.	-	.
COc1ccc(NC(=O)N(C)C[C@@H]2Oc3ccc(NC(=O)Nc4ccc(F)cc4)cc3C(=O)N([C@H](C)CO)C[C@H]2C)cc1	.	.	-	.	-	.
COC(=O)C1C(=O)c2c([nH]c(C(=O)OC3CCCC3)c2C)CC1C (centres undefined)	107.1	-	-	.	.	-
CC(=O)N(C)C[C@H]1Oc2cc(-c3ccccc3F)ccc2S(=O)(=O)N([C@@H](C)CO)C[C@H]1C	.	.	-	.	-	.
CC(=O)c1sc(NC(=O)c2ccc(Cl)cc2)nc1C	89	-	-	-	-	-
CCOC(=O)c1csc(-c2ccc(OC)c(OC)c2)n1	-	-	.	-	50.5	-
Cc1cccc(-n2c(O)c(C=NCc3ccccn3)c3ccccc3c2=O)c1	-	-	-	-	-	-
COc1ccc2cc(C(=O)N3CCc4ccccc43)[nH]c2c1	-	-	-	46	-	-
CCCc1cc(NCCCn2ccnc2)n2nc(C)c(-c3ccccc3)c2n1	-	-	.	32.2	-	-
Cc1noc(C)c1NC(=O)N(C)C[C@@H]1OCCCC[C@@H](C)Oc2ccc(N(C)C)cc2C(=O)N([C@H](C)CO)C[C@@H]1C	.	.	-	.	-	.
Nc1nc2ccccc2n1/N=C/c1ccc(-c2ccccc2)o1	.	-	-	52.6	.	-
COc1cccc(/C=N/NC(=O)c2ccoc2C)c1O	-	-	-	-	-	-
Nc1c(/C=C2/C=CC(=O)C(O)=C2)c(=O)nc2sc(CC(=O)N3CCCCC3)nn12	-	-	-	-	-	142.1
